The results in this text go back to PubChem BioAssay (Tox21).

Experiment [1] can be described thus: A CellTox Green Cytotoxicity Assay to monitor cytotoxicity in HEK293 cells - 40 hour (AID 1224871). Also: nearly all actives have a fitted effect of over 45% in size. Also: potency is read from the fitted curve at half-maximal effect. An outline of the steps:
(§1)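 Nonlytic real-time cytotoxicity: HEK293 + CellTox Green reagent plated, 5 h preincubation, pintool compound addition (23 nL in DMSO), 37 C for 40 h, fluorescence measured at successive time points.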

A short description of experiment [2]: qHTS RealTime-Glo MT Cell Viability Assay in HEK293 cells - 16 hour (AID 1224872). Also: nearly all actives have a fitted effect of over 50% in size. Also: potency is read from the fitted curve at half-maximal effect. A digest of the protocol:
(§2)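 Cells + reagent dispensed (600 cells/well, HEK293) → 5 h at 37 C/5% CO2 → 23 nL compound in DMSO pinned → 40 h at 37 C → luminescence read at 0, 8, 16, 24, 32, 40 h.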
In general terms: In qHTS, concentration-response curves come from the screen itself.

Experiment [3] in a line: qHTS RealTime-Glo MT Cell Viability Assay in HepG2 cells - 8 hour (AID 1224873). Also: nearly all actives have a fitted effect of over 55% in size. An outline of the steps:
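HepG2 cells (600/well) mixed with RealTime-Glo MT reagent, settled 5 h at 37 C/5% CO2 before compound addition. Nonlytic NanoLuc luminescence from viable-cell prosubstrate reduction read repeatedly during 40 h treatment at 37 C.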

A short description of experiment [4]: qHTS RealTime-Glo MT Cell Viability Assay in HEK293 cells - 40 hour (AID 1224874). Also: nearly all actives have a fitted effect of over 50% in size. Also: potency is read from the fitted curve at half-maximal effect. Conditions: RealTime-Glo luminescence; max response: active compounds read low. A digest of the protocol: (§3)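 Cells were seeded together with NanoLuc luciferase and a prosubstrate that viable cells reduce to a luciferase substrate. After a 5 h incubation at 37 C/5% CO2, compounds were added and luminescence was measured repeatedly during 40 h of treatment.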

The nature of experiment [5]: A CellTox Green Cytotoxicity Assay to monitor cytotoxicity in HEK293 cells - 24 hour (AID 1224875). Also: series mostly up to about 77 µM; nearly all actives have a fitted effect of over 45% in size. An outline of the steps: as §1
Experiment [6] can be described thus: A CellTox Green Cytotoxicity Assay to monitor cytotoxicity in HepG2 cells - 16 hour (AID 1224876). Also: nearly all actives have a fitted effect of over 45% in size. An outline of the steps: (§4)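 Read-out is fluorescence of a cyanine dye excluded from live cells that stains DNA of dead HepG2 cells, with signal proportional to cytotoxicity. Plates were read at 0, 8, 16, 24, 32 and 40 h after compound addition.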
Experiment [7] is described as follows: qHTS RealTime-Glo MT Cell Viability Assay in HepG2 cells - 32 hour (AID 1224877). Also: nearly all actives have a fitted effect of over 55% in size. A digest of the protocol:
(§5)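 Real-time, nonlytic viability: 600 HepG2 cells/well mixed with NanoLuc enzyme plus prosubstrate; 5 h settle, compound (DMSO) added by pintool; luminescence monitored over 40 h at 37 C.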

A short description of experiment [8]: A CellTox Green Cytotoxicity Assay to monitor cytotoxicity in HepG2 cells - 24 hour (AID 1224878). Also: nearly all actives have a fitted effect of over 45% in size. Also: potency is read from the fitted curve at half-maximal effect. A digest of the protocol: as §4
The nature of experiment [9]: A CellTox Green Cytotoxicity Assay to monitor cytotoxicity in HepG2 cells - 40 hour (AID 1224879). Also: nearly all actives have a fitted effect of over 40% in size. An outline of the steps:
as §4

Experiment [10] is described as follows: qHTS RealTime-Glo MT Cell Viability Assay in HEK293 cells - 0 hour (AID 1224880). An outline of the steps:
as §3

Experiment [11] can be described thus: A CellTox Green Cytotoxicity Assay to monitor cytotoxicity in HepG2 cells - 0 hour (AID 1224882). Also: nearly all actives have a fitted effect of over 35% in size. A digest of the protocol: as §4
Experiment [12] in a line: A CellTox Green Cytotoxicity Assay to monitor cytotoxicity in HepG2 cells - 32 hour (AID 1224883). Also: nearly all actives have a fitted effect of over 50% in size. Also: potency is read from the fitted curve at half-maximal effect. A digest of the protocol: as §4
The nature of experiment [13]: A CellTox Green Cytotoxicity Assay to monitor cytotoxicity in HEK293 cells - 8 hour (AID 1224884). Also: nearly all actives have a fitted effect of over 35% in size. A digest of the protocol: as §1
Experiment [14] in a line: qHTS RealTime-Glo MT Cell Viability Assay in HepG2 cells - 16 hour (AID 1224885). Also: nearly all actives have a fitted effect of over 50% in size. A digest of the protocol:
as §5

A short description of experiment [15]: qHTS RealTime-Glo MT Cell Viability Assay in HEK293 cells - 24 hour (AID 1224886). Also: nearly all actives have a fitted effect of over 50% in size. Also: potency is read from the fitted curve at half-maximal effect. An outline of the steps: as §2
A short description of experiment [16]: qHTS RealTime-Glo MT Cell Viability Assay in HEK293 cells - 8 hour (AID 1224887). An outline of the steps: as §3
Experiment [17] in a line: A CellTox Green Cytotoxicity Assay to monitor cytotoxicity in HEK293 cells - 16 hour (AID 1224888). Also: nearly all actives have a fitted effect of over 35% in size. An outline of the steps: as §1
Experiment [18] in a line: qHTS RealTime-Glo MT Cell Viability Assay in HepG2 cells - 0 hour (AID 1224889). Also: nearly all actives have a fitted effect of over 50% in size. A digest of the protocol: as §5
A short description of experiment [19]: A CellTox Green Cytotoxicity Assay to monitor cytotoxicity in HepG2 cells - 8 hour (AID 1224890). Also: nearly all actives have a fitted effect of over 45% in size. A digest of the protocol:
as §4

Experiment [20] can be described thus: A CellTox Green Cytotoxicity Assay to monitor cytotoxicity in HEK293 cells - 32 hour (AID 1224881). Also: nearly all actives have a fitted effect of over 40% in size. A digest of the protocol: as §1

A number with no mark means an inactive call. Inconclusive results are not listed. Activity calls are given as the source filed them. Calls follow the shape of the dose curve; as a rule, active = well fitted curve in the direction sought with a large enough effect in the repeat runs; inconclusive = weak or mixed curves; inactive = no such curve, though single readings can be large; an effect the other way counts as inactive or inconclusive.
% is scaled to controls: 0 for no effect and ±100 for the full control effect.

Regarding `CC(C)NC[C@@H](O)COc1ccc(CC(N)=O)cc1`, the Potency result in [1], in experiment [2], in experiment [3], in experiment [5], in experiment [6] and in experiment [7] was “inactive” throughout. For the same molecule, the Potency entry in [8], in experiment [9], in experiment [10], in experiment [11], in experiment [12] and in [13] was “inactive” each time. The Potency result in experiment [14], in [15], in [16], in experiment [17], in experiment [18] and in experiment [19] was “inactive” throughout. The max response in experiment [4] was -0.295%.

Take `Cc1c(C)c([N+](=O)[O-])c(C(C)(C)C)c([N+](=O)[O-])c1C`: the Potency entry in experiment [1], in experiment [2], in experiment [3], in experiment [5], in experiment [6] and in experiment [7] was “inactive” throughout. For the same molecule, the Potency result in [8], in [9], in experiment [10], in [11], in [12] and in experiment [13] was “inactive” throughout. The Potency entry in [14], in [15], in [16], in experiment [17], in [18] and in [19] was “inactive” in each case. The max response in experiment [4] is -0.27%.

For `O=S(=O)(O)c1ccc(Nc2nc(Nc3ccc(/C=C/c4ccc(Nc5nc(Nc6ccc(S(=O)(=O)O)cc6)nc(N(CCO)CCO)n5)cc4S(=O)(=O)O)c(S(=O)(=O)O)c3)nc(N(CCO)CCO)n2)cc1`, the Potency result in experiment [1], in [2], in experiment [3], in experiment [5], in experiment [6] and in [7] was “inactive” in each case. For the same molecule, the Potency result in experiment [8], in [9], in experiment [10], in [11], in experiment [12] and in experiment [13] was “inactive” each time. Further, the Potency entry in experiment [14], in experiment [15], in experiment [16], in experiment [17], in [18] and in [19] was “inactive” each time. The max response in [4] is -1.51%.

Consider `OC/C=C/CO`, for which the Potency entry in experiment [1], in [2], in experiment [3], in [5], in experiment [6] and in experiment [7] was “inactive” in each case. The Potency result in experiment [8], in experiment [9], in [10], in [11], in experiment [12] and in [13] was “inactive” throughout. For the same molecule, the Potency result in [14], in experiment [15], in experiment [16], in experiment [17], in [18] and in experiment [19] was “inactive” in each case. The max response in experiment [4] was 0.626%.

On to `CC[C@H](C)COC(=O)/C=C/c1ccc(N=Cc2ccc(OC)cc2)cc1`, for which the Potency in experiment [1] is 48.9 µM (active); in [2], 21.8 µM (active); in [4], 21.8 µM (active); in [15], 21.8 µM (active). For the same molecule, the Potency entry in experiment [3], in experiment [6], in [7], in experiment [11], in [13] and in experiment [14] was “inactive” each time. The Potency entry in [17], in [18] and in experiment [19] was “inactive” throughout.

As to `C#Cc1ccc(-c2ccccc2F)cc1`, the Potency result in [1], in [2], in [3], in [5], in [7] and in experiment [8] was “inactive” in each case. The Potency result in experiment [10], in [20], in experiment [11], in experiment [12], in [13] and in experiment [14] was “inactive” throughout. The Potency entry in experiment [15], in [16], in [17], in [18] and in experiment [19] was “inactive” in each case. In addition, in experiment [4], the max response was 5.33%.

As for `OC1CCC(C2CCCCC2)CC1` (centres undefined), the Potency entry in experiment [1], in [2], in [3], in experiment [5], in [7] and in experiment [10] was “inactive” throughout. For the same molecule, the Potency entry in [20], in experiment [11], in experiment [13], in [14], in experiment [15] and in [16] was “inactive” each time. For the same molecule, the Potency result in [17], in [18] and in [19] was “inactive” each time. In [4], the max response was -6.69%. The Potency in [8] was 43.6 µM (active).

Regarding `CCC(COC(=O)CCS)(COC(=O)CCS)COC(=O)CCS`, the Potency entry in experiment [1], in [2], in [3], in [5], in experiment [7] and in experiment [8] was “inactive” throughout. The Potency result in [9], in experiment [10], in [11], in [12], in [13] and in experiment [14] was “inactive” in each case. Moreover, the Potency result in [15], in [16], in experiment [17], in [18] and in experiment [19] was “inactive” each time. Moreover, the max response in [4] is 0.669%.

Take `CCCCNS(=O)(=O)c1ccc(C)cc1`: the Potency entry in experiment [1], in experiment [2], in experiment [3], in experiment [5], in experiment [7] and in [10] was “inactive” each time. The Potency result in experiment [20], in experiment [11], in experiment [13], in experiment [14], in experiment [15] and in experiment [16] was “inactive” throughout. Also, the Potency result in experiment [17], in [18] and in experiment [19] was “inactive” in each case. For the same molecule, in experiment [4], the max response was -16.6%. In addition, the results for the Potency in [8] and in experiment [12] were 6.16 µM (active) and 4.9 µM (active), respectively.

Turning to `Nc1ccc(Oc2ccc(Cl)cc2)cc1`, the Potency entry in experiment [1], in experiment [3], in [5], in experiment [6], in experiment [7] and in experiment [8] was “inactive” each time. Further, the Potency result in experiment [9], in [10], in experiment [20], in experiment [11], in experiment [12] and in [13] was “inactive” in each case. The Potency result in experiment [14], in experiment [17], in experiment [18] and in [19] was “inactive” each time. Besides, the Potency in experiment [2] was 21.4 µM (active); in experiment [4], 21.4 µM (active); in experiment [15], 24 µM (active).

Take `CCCC1CCC(=O)CC1`: the Potency entry in experiment [1], in [2], in [3], in experiment [5], in experiment [6] and in experiment [7] was “inactive” in each case. Also, the Potency entry in experiment [8], in experiment [9], in experiment [10], in experiment [11], in experiment [12] and in [13] was “inactive” in each case. The Potency result in experiment [14], in [15], in experiment [16], in experiment [17], in experiment [18] and in [19] was “inactive” throughout. Besides, the max response in experiment [4] was 11.1%.

`CCCC(=O)OC(C)(C)Cc1ccccc1`: the Potency in [1] is 24.5 µM (active). For the same molecule, the Potency entry in [2], in experiment [3], in experiment [5], in [7], in experiment [10] and in [20] was “inactive” in each case. In addition, the Potency entry in experiment [11], in [13], in [14], in [15], in experiment [16] and in [17] was “inactive” each time. For the same molecule, the Potency result in [18] and in [19] was “inactive” each time. In addition, in [4], the max response was -22.8%.

Consider `Nc1nc2c(ncn2COCCO)c(=O)[nH]1`, for which the Potency result in experiment [1], in experiment [2], in experiment [3], in experiment [5], in experiment [6] and in experiment [7] was “inactive” throughout. The Potency entry in experiment [8], in experiment [9], in [10], in experiment [20], in [11] and in [12] was “inactive” each time. The Potency result in experiment [13], in experiment [14], in experiment [15], in [16], in experiment [17] and in experiment [18] was “inactive” in each case. In experiment [19], the Potency result is “inactive”. Also, in experiment [4], the max response is 0.456%.
